Unmarked numbers belong to inactive results.
Each compound was assayed on Caenorhabditis elegans L1 (N2) (assay: survival and reproduction score of C. elegans L1 (0: 0-10 living worms, 1: 11-20, 2: 21-50, 3: >50, 4: overgrown) (score 0-4); higher = more worms, less nematicidal, active = 1 or less; extreme values may be limits of the assay). Settings: 60 µM; 6 days; temperature: 20 °C.
Procedure, shortened: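 After compound was pinned to 60 µM final (0.6% v/v DMSO) into wells with roughly 20 synchronized C. elegans N2 L1s and E. coli HB101 in liquid NGM, the sealed 96-well plates were shaken at 200 rpm for 6 days at 20 °C. Under a dissection microscope, survival and reproduction were graded ordinally by living worms per well. A grade of 0 stood for 0–10 worms and 4 for overgrown, starved wells; two biological replicates were averaged.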

Row | Compound | survival and reproduction score
1 | Clc1ccc(OCc2nc(-c3ccc(Br)o3)no2)cc1 | 3.5
2 | Fc1ccc(OCc2nc(-c3ccc(Br)cc3)no2)cc1 | 3
3 | Cc1ccc(-c2nc(-c3ccc4c(c3)OCO4)no2)cc1 | 4
4 | Cc1cccc(OCc2nc(-c3ccncc3)no2)c1C | 4
5 | Cc1ccc(-c2noc(-c3ccc(C)cc3C)n2)cc1 | 4
6 | CC(C)(C)C(=O)Nc1ccccc1-c1nc(-c2ccncc2)no1 | 4
7 | Fc1ccc(-c2noc(-c3ccc(Br)cc3)n2)cc1 | 0 (active)
8 | CC(C)c1ccc(OCc2nc(-c3ccccn3)no2)cc1 | 4
9 | Clc1ccc(-c2nc(-c3ccncc3)no2)c(Cl)c1 | 2
10 | COc1ccc(-c2noc(-c3cccc(Cl)c3)n2)cc1 | 4
11 | Cc1c(C(=O)CSc2nnc(-c3ccccc3)o2)c2ccccc2n1C | 4
12 | CCn1c(C)cc(C(=O)CSc2nnc(-c3ccccc3)o2)c1C | 4
13 | O=C(CSc1nnc(-c2ccc(Br)cc2)o1)Nc1nccs1 | 4
14 | COc1ccc(OC(C)c2nc(-c3ccccn3)no2)cc1 (stereo not given) | 4
15 | Clc1ccc(CSc2nnc(-c3ccccc3)o2)cc1Cl | 4
16 | Cc1nnc(CSc2nnc(-c3ccc(Cl)cc3)o2)o1 | 4
17 | Cc1ccc(-c2noc(-c3cc(C)cc(C)c3)n2)cc1 | 4
18 | Cc1cccc(-c2nnc(SCC(=O)NC(C)c3ccccc3)o2)c1 (stereo not given) | 4
19 | COc1ccc(Cl)cc1NC(=O)CSc1nnc(-c2ccc(C)cc2)o1 | 4
20 | CCc1ccc(NC(=O)CSc2nnc(-c3ccc(Cl)cc3Cl)o2)cc1 | 4

From the supplement of paper PMC11219838
